These results are taken from PubChem BioAssay (Tox21).

A short description of assay [1]: qHTS assay to test for compound auto fluorescence at 535 nm (green) in HEK293 cells (AID 720680).
Assay [2] is described as follows: qHTS assay to test for compound auto fluorescence at 460 nm (blue) in HEK293 cell free culture (AID 720681). The method in brief:
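Compounds were added to cell-free DMEM with 10% FBS and fluorescence read directly. The blue channel used 405 nm excitation and 460 nm emission, with triamterene as the reference fluorophore.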
In general terms: qHTS replaces the single test concentration by a dilution series.

Assay [3] is described as follows: qHTS assay to test for compound auto fluorescence at 535 nm (green) in HEK293 cell free culture (AID 720682). The method in brief: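 No cells present: wells hold DMEM supplemented with 10% FBS, into which compound or vehicle is pinned. Green emission is then recorded (485 nm excitation, 535 nm emission) and scaled to fluorescein.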
The nature of assay [4]: qHTS assay to test for compound auto fluorescence at 590 nm (red) in HEK293 cell free culture (AID 720683). The method in brief:
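Cell-free wells of DMEM with 10% FBS received compound, and intrinsic fluorescence was read at excitation/emission 540/590 nm. Values expressed as equivalence to Rose Bengal sodium.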

Assay [5] can be described thus: qHTS assay to test for compound auto fluorescence at 590 nm (red) in HepG2 cell free culture (AID 720684). The method in brief:
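Auto fluorescence equivalency versus Rose Bengal sodium, red channel Ex/Em 540/590 nm; compounds in cell-free MEM/10% FBS; DMSO vehicle control.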

Assay [6] can be described thus: qHTS assay to test for compound auto fluorescence at 460 nm (blue) in HepG2 cell free culture (AID 720685). In outline:
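Cell-free plates of MEM plus 10% FBS received 23 nL compound or DMSO vehicle; blue-channel (405/460 nm) intensity scored against triamterene as reference fluorophore.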

A short description of assay [7]: qHTS assay to test for compound auto fluorescence at 535 nm (green) in HepG2 cell free culture (AID 720686).
Assay [8] can be described thus: qHTS assay to test for compound auto fluorescence at 460 nm (blue) in HepG2 cells (AID 720687). The method in brief: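 HepG2 cells in MEM with 10% FBS, attached overnight at 37 C, were exposed to compound or DMSO for 1 hr at 37 C, 5% CO2. Blue fluorescence was read at 405/460 nm, with triamterene as reference fluorophore.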
Assay [9] has as its target Glucocorticoid receptor (Homo sapiens) (UniProt P04150). Nature of the assay: qHTS assay to identify small molecule agonists of the glucocorticoid receptor (GR) signaling pathway (AID 720691; active means well fitted activation curve with a large enough effect in the signal ratio in the repeat runs, not every such curve was filed as active; the % refers to the signal ratio). In outline: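 Compounds in DMSO, alongside positive controls, were added to GR-bla HeLa reporter cells and incubated 18 h at 37 C; GRE-driven beta-lactamase was detected by fluorescence after 2 h with FRET substrate at room temperature.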

Assay [10] shares this target. The assay can be described thus: qHTS assay to identify small molecule antagonists of the glucocorticoid receptor (GR) signaling pathway (AID 720692; active means well fitted inhibition curve with a large enough effect in the signal ratio in the repeat runs, not every such curve was filed as active; the % refers to the signal ratio). In outline: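 In a 1536-well cell format, compounds were added 4 h after seeding GR-bla HeLa cells, together with dexamethasone at 5 nM final; reporter activity was measured by FRET-substrate fluorescence following 18 h at 37 C.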

Assay [11] in a line: qHTS assay to identify small molecule antagonists of the glucocorticoid receptor (GR) signaling pathway - cell viability counter screen (AID 720693). Further: nearly all actives have a fitted effect of over 55% in size.
Assay [12] in a line: qHTS assay for identifying genotoxic compounds that show differential cytotoxicity against isogenic chicken DT40 cell lines with known DNA damage response pathways - wild type cell line (AID 743012). Further: nearly all actives have a fitted effect of over 60% in size. Further: potency means the concentration at half of the fitted maximal effect. The method in brief:
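Viability of DNA repair-proficient chicken DT40 cells was assessed by CellTiter-Glo luminescence following 40 h compound exposure at 37 C/5% CO2.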

A short description of assay [13]: qHTS assay for identifying genotoxic compounds that show differential cytotoxicity against isogenic chicken DT40 cell lines with known DNA damage response pathways - Rev3 mutant cell line (AID 743014). Further: nearly all actives have a fitted effect of over 55% in size. Further: potency means the concentration at half of the fitted maximal effect.
Assay [14] is described as follows: qHTS assay for identifying genotoxic compounds that show differential cytotoxicity against isogenic chicken DT40 cell lines with known DNA damage response pathways - Rad54/Ku70 mutant cell line (AID 743015). Further: nearly all actives have a fitted effect of over 60% in size. Further: potency means the concentration at half of the fitted maximal effect.
Assay [15] in a line: qHTS assay to identify small molecule antagonists of the androgen receptor (AR) signaling pathway - cell viability counter screen (AID 743033; further: nearly all actives have a fitted effect of over 45% in size; further: potency means the concentration at half of the fitted maximal effect).
Assay [16] in a line: qHTS assay to identify small molecule antagonists of the androgen receptor (AR) signaling pathway using the MDA cell line - cell viability counter screen (AID 743041; further: nearly all actives have a fitted effect of over 45% in size). In outline:
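Compound exposure lasted 16 h at 37C in MDA-kb2 AR-luc cells stimulated with R1881. Protease-based CellTiter-Fluor reagent was applied for the final 30 min and fluorescence measured.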

In assay [17] the target is Androgen receptor (Homo sapiens) (UniProt P10275). Nature of the assay: qHTS assay to identify small molecule antagonists of the androgen receptor (AR) signaling pathway (AID 743035; active means well fitted inhibition curve with a large enough effect in the signal ratio in the repeat runs, not every such curve was filed as active; the % refers to the signal ratio). In outline: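 Reporter HEK293 cells were exposed to compounds and R1881 overnight (16 h, 37C); beta-lactamase activity was then quantified by FRET fluorescence.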
The target is the same in assay [18]. The assay can be described thus: qHTS assay to identify small molecule agonists of the androgen receptor (AR) signaling pathway (AID 743036; active means well fitted activation curve with a large enough effect in the signal ratio in the repeat runs, with a control signal flat, not every such curve was filed as active; the % refers to the signal ratio). In outline:
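Quantitative HTS of the Tox21 10K library in HEK293 cells bearing a stably integrated UAS-controlled beta-lactamase reporter. Compound exposure lasted 16 h at 37C. Reporter activity was detected by FRET substrate fluorescence after 2 h at room temperature.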

Assay [19] shares this target. Nature of the assay: qHTS assay to identify small molecule agonists of the androgen receptor (AR) signaling pathway using the MDA cell line (AID 743040; further: nearly all actives have a fitted effect of over 20% in size). The method in brief: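 Testing was done with the MDA-kb2 AR-luc line, a human breast carcinoma stably transfected with MMTV-luciferase containing AR and GR response elements. Cells were exposed 16 h at 37C before ONE-Glo luminescence detection.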

Assay [20] shares this target. Nature of the assay: qHTS assay to identify small molecule antagonists of the androgen receptor (AR) signaling pathway using the MDA cell line (AID 743042; further: nearly all actives have a fitted effect of over 55% in size). The method in brief:
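MDA-kb2 breast carcinoma cells carrying MMTV-luciferase (AR/GR responsive) were co-treated with compounds and the agonist R1881 for 16 h at 37C. Inhibition read as ONE-Glo luminescence; CellTiter-Fluor fluorescence measured in parallel for cytotoxicity.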

Several values for one entry are separate records, joined by “and”; a condition that tells them apart may be missing. Equal values may be shown once. Records with an inconclusive call do not appear. More than one record can exist for a structure, and the calls need not agree. Activity calls are given as the source filed them. Unless noted, the call rests on the fitted dose curve; in most records, active means well fitted curve in the direction sought with a large enough effect in the repeat runs; inconclusive means weak or mixed curves; inactive means no such curve, though single readings can be large; an effect the other way counts as inactive or inconclusive.

Chain of Glucocorticoid receptor (Homo sapiens) (P04150 whole entry, looked up): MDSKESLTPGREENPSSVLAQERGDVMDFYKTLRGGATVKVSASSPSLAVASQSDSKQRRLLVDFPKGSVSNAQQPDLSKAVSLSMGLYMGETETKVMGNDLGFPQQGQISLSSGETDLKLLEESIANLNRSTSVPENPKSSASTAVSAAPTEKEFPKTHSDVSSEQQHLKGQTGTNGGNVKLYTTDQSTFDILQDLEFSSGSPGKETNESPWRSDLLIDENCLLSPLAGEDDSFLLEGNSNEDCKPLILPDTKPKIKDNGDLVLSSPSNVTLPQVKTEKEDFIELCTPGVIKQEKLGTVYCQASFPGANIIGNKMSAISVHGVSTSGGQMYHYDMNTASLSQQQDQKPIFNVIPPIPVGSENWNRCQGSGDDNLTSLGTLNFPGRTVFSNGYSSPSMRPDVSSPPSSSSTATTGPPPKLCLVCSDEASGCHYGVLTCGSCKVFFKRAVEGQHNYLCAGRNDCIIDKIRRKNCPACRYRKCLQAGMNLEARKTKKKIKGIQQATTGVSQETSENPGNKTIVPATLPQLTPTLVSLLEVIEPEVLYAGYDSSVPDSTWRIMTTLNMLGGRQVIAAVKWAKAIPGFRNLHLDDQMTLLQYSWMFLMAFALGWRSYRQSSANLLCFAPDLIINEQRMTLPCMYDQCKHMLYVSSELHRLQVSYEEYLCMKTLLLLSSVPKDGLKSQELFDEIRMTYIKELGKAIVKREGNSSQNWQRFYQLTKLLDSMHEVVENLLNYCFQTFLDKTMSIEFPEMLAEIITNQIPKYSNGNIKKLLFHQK
Chain of Androgen receptor (Homo sapiens) (P10275 whole entry, looked up): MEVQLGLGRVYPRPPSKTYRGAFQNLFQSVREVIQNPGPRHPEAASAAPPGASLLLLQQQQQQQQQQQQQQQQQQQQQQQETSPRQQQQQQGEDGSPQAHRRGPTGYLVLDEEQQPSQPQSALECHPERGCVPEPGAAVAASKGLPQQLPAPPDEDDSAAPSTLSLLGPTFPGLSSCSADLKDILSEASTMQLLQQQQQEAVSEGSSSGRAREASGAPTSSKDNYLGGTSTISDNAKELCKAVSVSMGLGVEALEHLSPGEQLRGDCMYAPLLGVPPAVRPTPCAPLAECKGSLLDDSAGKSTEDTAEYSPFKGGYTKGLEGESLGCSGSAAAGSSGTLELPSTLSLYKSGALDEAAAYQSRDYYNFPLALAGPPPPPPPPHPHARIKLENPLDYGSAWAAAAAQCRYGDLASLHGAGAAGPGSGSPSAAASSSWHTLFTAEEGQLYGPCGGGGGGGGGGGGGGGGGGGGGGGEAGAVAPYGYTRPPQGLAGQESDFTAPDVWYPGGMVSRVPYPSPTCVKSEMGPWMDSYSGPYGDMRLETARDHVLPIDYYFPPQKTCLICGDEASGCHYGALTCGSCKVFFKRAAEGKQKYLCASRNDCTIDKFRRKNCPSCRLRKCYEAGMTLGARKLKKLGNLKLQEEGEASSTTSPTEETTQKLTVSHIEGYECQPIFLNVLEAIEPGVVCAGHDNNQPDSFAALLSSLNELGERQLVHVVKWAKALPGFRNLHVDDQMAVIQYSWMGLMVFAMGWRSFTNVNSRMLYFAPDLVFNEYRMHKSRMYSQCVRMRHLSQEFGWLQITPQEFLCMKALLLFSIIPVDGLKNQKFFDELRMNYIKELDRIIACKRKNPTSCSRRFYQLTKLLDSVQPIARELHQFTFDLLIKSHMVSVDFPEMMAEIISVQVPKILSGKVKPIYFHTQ

As for `CC(Cl)(Cl)C(=O)O`, the molecule was classed as inactive in assay [1], in [2], in [3], in [4], in assay [5] and in [6]. The molecule was called inactive in [7], in [8] and in assay [9]. Besides, the Potency result in assay [10], in assay [11], in [12], in assay [13], in [14] and in assay [15] was “inactive” throughout. Further, in [16], the Potency result was “inactive”.
Consider `CCC(=O)C(CC(C)N(C)C)(c1ccccc1)c1ccccc1` (stereo not drawn), for which the outcome in [1], in assay [2], in [3], in assay [4], in assay [5] and in assay [6] was inactive. Besides, the molecule was called inactive in assay [7], in assay [8], in assay [9], in assay [17], in assay [18] and in assay [19]. The Potency result in assay [10], in assay [11], in assay [15], in assay [16] and in assay [20] was “inactive” in each case. Further, the Potency in [13] is 48.8 µM (active) and 60.7 µM (active) and 46.6 µM (active); in [14], 43.5 µM (active) and 41.5 µM (active).
On to `C1CCC(NC2CCCCC2)CC1`, for which the result in assay [1], in [2], in [3], in assay [4], in assay [5] and in assay [6] was inactive. For the same molecule, the molecule was called inactive in assay [7], in assay [8] and in assay [9]. The Potency result in assay [10], in assay [11], in [13], in assay [14], in assay [15] and in assay [16] was “inactive” throughout.
For `O=C(O)c1nc(Cl)ccc1Cl`, the outcome in assay [1], in assay [2], in assay [3], in assay [4], in assay [5] and in assay [6] was inactive. The molecule was classed as inactive in assay [7], in assay [8] and in assay [9]. Besides, the Potency result in assay [10], in assay [11], in [13], in [14], in [15] and in assay [16] was “inactive” throughout.
Take `O=[N+]([O-])O`: the call in [1], in assay [2], in assay [3], in assay [4], in [5] and in assay [6] was inactive. Besides, the call in assay [7], in [8] and in assay [9] was inactive. The Potency result in [10], in assay [11], in assay [15] and in assay [16] was “inactive” in each case. For the same molecule, the Potency result in assay [13] was “inactive and 9.43 µM (active)”; in [14], “inactive and 29.8 µM (active)”.
Take `C=CCOC(Cn1ccnc1)c1ccc(Cl)cc1Cl` (stereo not drawn): the outcome in [1], in assay [2], in [3], in [4], in [5] and in assay [6] was inactive. Further, the outcome in assay [7], in assay [8] and in assay [9] was inactive. In addition, the Potency entry in [10], in assay [11] and in [16] was “inactive” throughout. The Potency in [12] is 11.9 µM (active) and 48.7 µM (active) and 13.7 µM (active); in [13], 21.1 µM (active) and 27.4 µM (active) and 12.2 µM (active); in [14], 21.1 µM (active) and 43.4 µM (active) and 13.7 µM (active); in [15], “inactive and 49.1 µM (active)”.
Turning to `CCNc1nc(Cl)nc(NCC)n1`, the call in assay [1], in assay [2], in assay [3], in assay [4], in assay [5] and in assay [6] was inactive. For the same molecule, the result in assay [7], in assay [8] and in assay [9] was inactive. Further, the Potency entry in assay [10], in assay [11], in [12], in assay [13], in assay [14] and in [15] was “inactive” each time. The Potency result in [16] was “inactive”.
As for `CCCn1cc[n+](C)c1`, the outcome in assay [1], in assay [2], in assay [3], in assay [4], in assay [5] and in assay [6] was inactive. The outcome in [7], in assay [8] and in [9] was inactive. Also, the Potency result in assay [10], in [11], in [13], in assay [14], in assay [15] and in assay [16] was “inactive” in each case.
For `O=[N+]([O-])c1ccccc1O`, the result in [1], in [2], in [3], in [4], in [5] and in assay [6] was inactive. The molecule was called inactive in assay [7], in assay [8] and in [9]. The Potency entry in assay [10], in [11], in assay [12], in [13], in [14] and in assay [15] was “inactive” in each case. In addition, the Potency entry in assay [16] is “inactive”.
For the molecule `Nc1ccccc1`, the molecule was called inactive in [1], in [2], in [3], in assay [4], in [5] and in [6]. The result in [7], in assay [8] and in assay [9] was inactive. The Potency entry in assay [10], in assay [11], in [12], in [13], in [14] and in assay [15] was “inactive” each time. Also, in [16], the Potency result was “inactive”.
On to `CC[N+]1(C)CCCC1`, for which the call in [1], in [2], in assay [3], in assay [4], in assay [5] and in [6] was inactive. The call in [7], in assay [8] and in assay [9] was inactive. Moreover, the Potency entry in [10], in [11], in assay [15] and in assay [16] was “inactive” in each case. The Potency result is “inactive and 612 nM (active)” in assay [13]; “inactive and 771 nM (active)” in [14].
Take `Nc1ccc(-c2ccc(N)cc2)cc1`: the call in assay [1], in assay [2], in [3], in assay [4], in assay [5] and in assay [6] was inactive. Also, the outcome in assay [7], in assay [8] and in assay [9] was inactive. In addition, the Potency entry in assay [10], in [11], in assay [15] and in assay [16] was “inactive” throughout. Further, in assay [13], the Potency was 61.1 µM (active).
`CCCC[n+]1cccc(C)c1`: the call in [1], in [2], in [3], in assay [4], in assay [5] and in assay [6] was inactive. In addition, the molecule was classed as inactive in assay [7], in assay [8] and in [9]. In addition, the Potency result in assay [10], in assay [11], in [13], in assay [14], in [15] and in assay [16] was “inactive” each time.
As for `COP(=O)(OC)C(O)C(Cl)(Cl)Cl` (stereo not drawn), the result in assay [1], in assay [2], in assay [3], in assay [4], in [5] and in assay [6] was inactive. Besides, the outcome in [7], in assay [8] and in assay [9] was inactive. Further, the Potency entry in assay [10], in assay [11], in assay [13], in assay [14], in [15] and in assay [16] was “inactive” throughout.
Regarding `O=C(O)C(Cl)Cl`, the molecule was called inactive in [1], in [2], in assay [3], in assay [4], in [5] and in assay [6]. Moreover, the result in assay [7], in assay [8] and in assay [9] was inactive. Further, the Potency result in [10], in assay [11], in assay [13], in assay [14], in assay [15] and in [16] was “inactive” each time.
